Measurements published in PubChem BioAssay (Tox21).
Results filed as inconclusive are left out. Active and inactive are the calls of the source. Calls follow the shape of the dose curve; as a rule, active = well fitted activation curve with a large enough effect in the repeat runs; inconclusive = weak or mixed curves; inactive = no such curve, though single readings can be large or run the other way.

These compounds were tested against Nuclear receptor subfamily 1 group I member 2 (Homo sapiens) (UniProt O75469) (assay: CYP3A4 induction through human pregnane X receptor (PXR) by small molecules, qHTS assay (AID 1346984; also: nearly all actives have a fitted effect of over 40% in size)). Settings: DPX-2 HepG2 PXR, CYP3A4-luciferin luminescence, 24 h; series mostly up to 46.1 µM.
Excerpt: National Center for Advancing Translational Sciences [NCATS]
NIH Chemical Genomics Center [NCGC]
U.S. Environmental Protection Agency [EPA]
National Institutes of Environmental Health Sciences [NIEHS]
National Toxicology Program [NTP]
The Pregnane X receptor (PXR), a ligand activated nuclear receptor plays a critical role in the regulation of genes involved in drug metabolism and transporters. Activation of PXR is responsible for unwanted adverse drug reactions. PXR binds xenobiotics and when compounds interact with PXR enhances the expression of CYP3A genes. Identifying the compounds with the potential for PXR activation and CYP3A4 induction can be of importance in improving the efficacy of drugs with less toxicity and avoiding drug-drug interactions.
DPX-2 (Puracyp, Inc.) cell lines, used for screening against human PXR activation has HepG2 cells co-transfected with a PXR response element and a luciferase construct containing CYP3A4 promoter. Increase in luciferase activity can be used to identify the compounds that cause the induction of CYP3A4.
DPX-2 cells were dispensed at 2,000 cells per well in 5uL of assay medium into white, solid-bottom 1536-well plates using a Multidrop Combi dispenser (Thermo Scientific). The assay plates were incubated at 37C for 5hr before transferring 23nL of test compounds dissolved in DMSO and positive control via Pintool station (Wako). The assay plates were incubated at 37C for 24hr. After 24hr compound treatment, 1uL of 3uM (final concentration) P450 substrate (P450-Glo CYP3A4 screening system with Luciferin-IPA, Promega) was added by a Flying Reagent Dispenser (FRD, Aurora Discovery). The assay plates were incubated for 3hr at 37C. Then 5ul One-Glo assay reagent (Promega) was added to each plate by an FRD and following 30 min incubation at room temperature, luciferase activity was quantified on a ViewLux plate reader (Perkin Elmer).

Structure (SMILES) | outcome
CC(C)=C[C@@H]1[C@@H](C(=O)OCc2coc(Cc3ccccc3)c2)C1(C)C | inactive
C#CCN(C)[C@H](C)Cc1ccccc1 | inactive
CCOC(=O)c1ccccc1C(=O)OCC | inactive
Clc1ccc(Cl)cc1 | inactive
Nc1ccccc1C(=O)O | inactive
CN(C)[C@@H]1C(=O)C(C(N)=O)=C(O)[C@@]2(O)C(=O)C3=C(O)c4c(O)cccc4[C@@](C)(O)[C@H]3C[C@@H]12 | inactive
OC(O)C(Cl)(Cl)Cl | inactive
Clc1ccccc1Cl | inactive
O=[N+]([O-])c1ccccc1 | inactive
O=c1n(Cl)c(=O)n(Cl)c(=O)n1Cl | inactive
O=[N+]([O-])c1ccc([As](=O)(O)O)cc1 | inactive
O=C(NC(=O)c1c(F)cccc1F)Nc1cc(Cl)c(OC(F)(F)C(F)C(F)(F)F)cc1Cl (stereo not given) | inactive
O=C(O)c1ccccn1 | inactive
CC1OC(C)OC(C)O1 (stereo not given) | inactive
C[C@]12CC[C@H]3[C@@H](CC[C@@]45O[C@@H]4C(O)=C(C#N)C[C@]35C)[C@@H]1CC[C@@H]2O | inactive
